HIF activator: HIF pathway transcriptional activation; 300,000 compounds, 0.32% hits; U2OS HRE-luciferase reporter, luminescence; normalized: DMSO 0%, desferrioxamine 100%; activation, % at 7.5 µM (by protocol);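 active = mean activation of at least 10% of the iron chelator positive control signal, with at least half of replicates also reaching 10%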
HSF1 inh: HSF1 inhibition; NIH3T3-HGL HSE-luciferase, MG132-induced, luminescence 8 h; hits give low values; activity change, negative = inhibition, % at 7.5 µM (by protocol); 300,000 compounds, 0.77% hits; AID 2098;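 active = more than half of replicate wells show activity change below -50%, luminescence cut by over half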;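 also: luciferase reports HSF-1 transcriptional activity via heat shock element; 0% = median of DMSO wells and -100% = zero luminescence signal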
HSP90 inh: HSP90 refolding inhibition in rabbit reticulocyte lysate; luciferase refolding luminescence, 3 h; inhibition, % at 5.6 µM; 290,000 compounds, 0.91% hits;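 active = inhibition above the screen-wide mean plus 3 SD, computed separately per campaign, cut at about 16% in these data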;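 also: 0% = DMSO wells and 100% = 60 µM geldanamycin wells; inhibitors lower the luminescence because luciferase stays unfolded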
HSF-1 act: increases HSF-1 driven luciferase reporter signal. activation, % at 9 µM. 300,000 compounds, 1.7% hits. NIH3T3-HGL HSF-1 luciferase reporter, MG132, 8 h; 100% = twice DMSO control signal;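 active = mean replicate activation of at least 50% with a set share of replicates each reaching 50%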;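 also: 0% = median of the neutral control wells and 100% = twice that signal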
ARNT-TACC3 inh: disruptors of human ARNT/TACC3 interaction; Q9Y6A5; AID 623870; AlphaScreen His-ARNT PAS-B/GST-TACC3 binding, luminescence; TACC3 fragment carries E629A point mutation; 390,000 compounds, 0.66% hits; inhibition, % at 9.99 µM;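 active = mean inhibition of replicates at least 50% and at least half of replicates each reaching 50%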;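 also: 0% = complete ARNT plus TACC3 wells and 100% = ARNT alone without TACC3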
* = called active by the depositor. Sampled rows, rich in hits. Any-hit rate of the full collection: about 3.1%.

Results for Nc1c(C(=O)c2ccccc2)sc2nsc(SCCN3CCCC3)c12 ?
HIF activator: 6; HSF1 inh: 92; HSP90 inh: -1; HSF-1 act: 118*; ARNT-TACC3 inh: -1

What do the screens show for `N#Cc1c(N)nc(SCc2ccncc2)c(C#N)c1-c1cccs1`?
HIF activator: -1; HSF1 inh: -68*; HSP90 inh: -2; HSF-1 act: -70; ARNT-TACC3 inh: 5

Results for Cc1ccc(NC(=O)Nc2ccc(Cl)c(Cl)c2)nc1 ?
HIF activator: 3; HSF1 inh: 28; HSP90 inh: 0; HSF-1 act: 53*; ARNT-TACC3 inh: -30

What do the screens show for `COC1=C(N)C(=O)c2nc(C)ccc2C1=O`?
ARNT-TACC3 inh: 30*

Results for CCCCOc1ccc(CSc2ncn[nH]2)cc1 ?
HIF activator: -31; HSF1 inh: 31; HSP90 inh: 1; HSF-1 act: 86*; ARNT-TACC3 inh: -7

Results for COc1ccc(C(c2c(C)n(C)n(-c3ccccc3)c2=O)c2c(C)n(C)n(-c3ccccc3)c2=O)cc1OC ?
HIF activator: 0; HSF1 inh: 7; HSP90 inh: 1; HSF-1 act: 28; ARNT-TACC3 inh: -2

Results for Cc1ccc(OCC(=O)Nc2ccccc2F)cc1 ?
HIF activator: 3; HSF1 inh: 10; HSF-1 act: 56*; ARNT-TACC3 inh: -5

How did COCCCNC(=S)NNC(=O)c1ccccn1 do in these assays?
HIF activator: 5; HSF1 inh: -2; HSP90 inh: 2; HSF-1 act: 2; ARNT-TACC3 inh: 67*

Results for CO[C@H]1CN(C)C(=O)c2cc(NC(=O)C3CCCC3)ccc2OC[C@H](C)NC[C@H]1C ?
ARNT-TACC3 inh: -2

How did COc1ccc2nc(NC(=O)CSc3nc(C)cc(=O)[nH]3)sc2c1 do in these assays?
HIF activator: 1; HSF1 inh: -7; HSP90 inh: 2; HSF-1 act: 3; ARNT-TACC3 inh: 37

Results for O=C(CSc1c2c(nc3cc(Cl)ccc13)CCCC2)NCc1ccco1 ?
HIF activator: 6; HSF1 inh: 48; HSP90 inh: -1; HSF-1 act: inconclusive; ARNT-TACC3 inh: -1

What do the screens show for `O=C(CCN1CCc2ccccc2C(c2ccccc2)C1)c1ccc2c(c1)OCCO2` (stereo not given)?
HIF activator: 0; HSF1 inh: 57; HSP90 inh: 8; HSF-1 act: 87*; ARNT-TACC3 inh: 0

Results for Cc1[nH]nc(N=Cc2c(O)n(C)c(=O)n(C)c2=O)c1-c1ccccc1 ?
HIF activator: 0; HSF1 inh: -2; HSF-1 act: 5

Results for Oc1ccccc1CNc1ccc(OC(F)(F)F)cc1 ?
HIF activator: 2; HSF1 inh: -60*; HSP90 inh: -5; HSF-1 act: -64

Results for C[C@H]1CN([C@@H](C)CO)S(=O)(=O)c2ccc(-c3cccnc3)cc2O[C@H]1CN(C)CC1CCOCC1 ?
ARNT-TACC3 inh: -1

Results for COc1cccc(-c2cnc3c(c2)C(=O)N([C@@H](C)CO)C[C@@H](C)[C@@H](CN(C)C(=O)Nc2ccccc2F)O3)c1 ?
ARNT-TACC3 inh: 2

What do the screens show for `CCN1CCN(Cc2ccc(NC(=O)Nc3ccc(OC)cc3)cc2)CC1`?
HSF1 inh: -1; HSP90 inh: -3; HSF-1 act: 15; ARNT-TACC3 inh: 2

What do the screens show for `COc1cccc(-c2ccc3c(c2)[C@H]2[C@H](CCN2C(=O)c2ccc(F)cc2)[C@@H](CO)N3C)c1`?
ARNT-TACC3 inh: 15

Results for COc1cc(C2C(C(=O)c3cc4ccccc4o3)=C(O)C(=O)N2c2cc(C)on2)cc(OC)c1OC (stereo not given) ?
HIF activator: 0; HSF1 inh: 25; HSP90 inh: -2; HSF-1 act: 57*; ARNT-TACC3 inh: -4

What do the screens show for `CCC(=O)Nc1ccc2c(c1)C(=O)N(C)C[C@@H](OC)[C@H](C)CN(Cc1ccncc1)[C@@H](C)CO2`?
ARNT-TACC3 inh: -1

From PubChem
